In assay [1] the test system is Wnt5a (protein binding on small-molecule microarray). Nature of the assay: small molecules binding Wnt5a protein – biophysical, small-molecule microarray, 635/667 nm fluorescence, primary screen (AID 1142).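 Also: fluorescence read at 667 nm with signal to noise per printed feature.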 Conditions: 635 nm fluorescence, higher = more signal.
Assay [2] in a line: ATP-based viability of Huh7 replicon cells – cell-based, CellTiter-Glo luminescence, basal, 48 h, cytotoxicity control for HCV replication inhibitor project, primary screen (AID 1143).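 Also: Huh7 hepatoma cells carrying a hepatitis C replication reporter with no stimulus; test concentration not given here.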 The note with it: higher = more signal, called active from +8 up or from −8 down. On the technique in general: In antiviral work, replicon cells carry a viral genome segment that copies itself.
A short description of assay [3]: Pseudomonas biofilm growth suppression – PAO1 strain, BacTiter-Glo luminescence, LB-PBS, primary screen (AID 1144). Conditions: P. aeruginosa PAO1 biofilm, 12 h, higher = more signal.
A short description of assay [4]: basal CRE-LacZ reporter activity in PC12 – cell-based, unstimulated, primary screen (AID 1145). The note with it: no forskolin, luminescence, 4.5 h, higher = more signal, called active from +8 up or from −8 down.
Assay [5] can be described thus: forskolin-driven CRE-LacZ activity in PC12 – cell-based, CRE-LacZ reporter, forskolin-stimulated, primary screen (AID 1146).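 Also: PC12 cells with 6xCRE LacZ reporter stimulated by forskolin 10 µM; beta-galactosidase reporter signal reflecting CREB driven transcription.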 The note with it: luminescence, 4.5 h, higher = more signal, called active from +8 up or from −8 down.
In assay [6] the target is Streptavidin (Streptomyces avidinii) (UniProt P22629). Nature of the assay: compounds binding control protein streptavidin – biophysical, small-molecule microarray, 635/667 nm fluorescence, artefact control for SMM compound annotation, primary screen (AID 1147).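 Also: signal reflects streptavidin binding to arrayed compounds as a control protein.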 The note with it: higher = more signal.
Assay [7] in a line: probe aInhba binding on compound microarray – biochemical, small-molecule microarray, 635/667 nm fluorescence, primary screen (AID 1148).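 Also: score merges 667nm spot fluorescence with signal-to-noise for antibody binding to printed compounds.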 The note with it: higher = more signal.
The target in assay [8] is Torsin-1A (Homo sapiens) (UniProt O14656). Put plainly: TOR1A wild-type binding on microarray – cell lysate, small-molecule microarray, lysate, 635/667 nm, primary screen (AID 1149). Conditions: COS7 hTOR1A-WT lysate, 635 nm fluorescence, higher = more signal.
The target is the same in assay [9]. Nature of the assay: torsin A mutant lysate binding on microarrays – cell lysate, small-molecule microarray, COS7 lysate, 635/667 nm fluorescence, primary screen (AID 1150).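 Also: score pools 667 nm emission and signal to noise measuring lysate protein binding.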 Conditions: COS7 hTOR1A mutant lysate, 635 nm fluorescence, higher = more signal.
The test system of assay [10] is Sonic hedgehog protein (Shh). Put plainly: Sonic hedgehog microarray binding compounds – biochemical, small-molecule microarray, 635/667 nm fluorescence, primary screen (AID 1151).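 Also: Shh protein binding to compounds spotted on small-molecule microarray slides; score combines spot fluorescence intensity with signal-to-noise across triplicate slides.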 Conditions: 635 nm fluorescence, higher = more signal.
Assay [11] in a line: optical density shifts of acrAB sulA E. coli – strain DRC41, OD650, 48 h, E. coli filamentation inducer project, primary screen (AID 1152).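 Also: E. coli MC1000 strain DRC41 lacking acrAB efflux pump and sulA.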 The note with it: higher = more signal, called active from +8 up or from −8 down.
Assay [12] in a line: probe aLefty1 binding on compound microarray – biochemical, small-molecule microarray, 635/667 nm fluorescence, primary screen (AID 1153).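 Also: score merges spot fluorescence with signal-to-noise ratio from the scanned slide images.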 The note with it: higher = more signal.
Assay [13] in a line: plasmodial surface anion channel blockers, osmotic lysis – cell-based, P. falciparum Indochina, OD700, 1 h, primary screen (AID 1154). The note with it: P. falciparum Indochina infected RBC osmotic lysis, higher = more signal, called active from +8 up or from −8 down.
A short description of assay [14]: plasmodial surface anion channel blockers, osmotic lysis – cell-based, P. falciparum Indochina, OD700, 2 h, primary screen (AID 1155).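 Also: lysis reports solute entry through the parasite surface anion channel PSAC.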 Conditions: P. falciparum Indochina infected erythrocytes, higher = more signal, called active from +8 up or from −8 down.
Assay [15] is described as follows: changes in parasitized red cell lysis, either direction – P. falciparum Indochina, OD700, 3 h, PSAC antagonist project, primary screen (AID 1156). The note with it: P. falciparum-infected erythrocytes, osmotic lysis, higher = more signal, called active from +8 up or from −8 down.
The nature of assay [16]: plasmodial surface anion channel blockers, osmotic lysis – cell-based, P. falciparum Indochina, OD700, 18 h, primary screen (AID 1157). The note with it: P. falciparum Indochina infected erythrocytes, osmotic lysis OD700, 18 h; higher = more signal, called active from +8 up or from −8 down.
A short description of assay [17]: S6 kinase pathway phospho-S6 level changes – cell-based, A549, cytoblot, luminescence, serum-stimulated, primary screen (AID 1158).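 Also: serum-stimulated A549 lung adenocarcinoma cells; signal is phosphorylated S6 detected by cytoblot immunostaining with HRP secondary.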 Conditions: 5 h, higher = more signal.
Assay [18] has as its target NADPH oxidase 2 (Homo sapiens) (UniProt P04839). Nature of the assay: compounds shifting NOX2 Amplex Red fluorescence – cell-based, HEK293-NOX2, PMA-stimulated, NOX inhibitor project, primary screen (AID 1159). Also: test concentration not given here. Conditions: 45 min, higher = more signal, called active from +8 up or from −8 down.
Assay [19] has as its target NADPH oxidase 4 (Homo sapiens) (UniProt Q9NPH5). Put plainly: compounds shifting NOX4 Amplex Red fluorescence – cell-based, HEK293-NOX4, tetracycline-induced, NOX inhibitor project, primary screen (AID 1160). The note with it: HEK293-NOX4, Amplex Red H2O2 fluorescence, 45 min; higher = more signal, called active from +8 up or from −8 down.
The target of assay [20] is NADPH oxidase 5 (Homo sapiens) (UniProt Q96PH1). Nature of the assay: compounds shifting NOX5 Amplex Red fluorescence – cell-based, HEK293-NOX5, NOX inhibitor project, primary screen (AID 1161). The note with it: HEK293-NOX5, ionomycin, 45 min, higher = more signal.

The source made the active and inactive calls. Unless noted, no rule for the calls is given here.

NADPH oxidase 5 (Homo sapiens), sequence (Q96PH1 whole entry, looked up): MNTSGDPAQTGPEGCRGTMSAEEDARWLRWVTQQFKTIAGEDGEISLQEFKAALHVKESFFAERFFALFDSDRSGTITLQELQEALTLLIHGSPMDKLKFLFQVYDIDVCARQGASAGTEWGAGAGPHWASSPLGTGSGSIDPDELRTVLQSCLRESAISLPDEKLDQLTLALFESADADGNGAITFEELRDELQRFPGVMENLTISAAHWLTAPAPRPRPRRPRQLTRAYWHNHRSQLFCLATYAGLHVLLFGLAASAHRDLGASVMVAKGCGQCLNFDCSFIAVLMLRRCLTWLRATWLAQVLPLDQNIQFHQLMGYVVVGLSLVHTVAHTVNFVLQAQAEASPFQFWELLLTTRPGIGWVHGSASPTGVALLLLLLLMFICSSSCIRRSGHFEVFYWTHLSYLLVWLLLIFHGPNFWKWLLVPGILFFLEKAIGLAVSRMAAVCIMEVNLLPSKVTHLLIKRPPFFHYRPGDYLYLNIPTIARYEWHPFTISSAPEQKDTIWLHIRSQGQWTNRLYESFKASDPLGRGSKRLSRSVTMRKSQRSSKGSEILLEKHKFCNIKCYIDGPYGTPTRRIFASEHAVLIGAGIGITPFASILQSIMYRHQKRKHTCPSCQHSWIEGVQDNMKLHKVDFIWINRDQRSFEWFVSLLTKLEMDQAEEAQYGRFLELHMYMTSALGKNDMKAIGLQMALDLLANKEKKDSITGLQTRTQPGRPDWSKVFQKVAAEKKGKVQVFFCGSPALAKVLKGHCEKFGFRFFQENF
NADPH oxidase 4 (Homo sapiens), sequence (Q9NPH5 whole entry, looked up): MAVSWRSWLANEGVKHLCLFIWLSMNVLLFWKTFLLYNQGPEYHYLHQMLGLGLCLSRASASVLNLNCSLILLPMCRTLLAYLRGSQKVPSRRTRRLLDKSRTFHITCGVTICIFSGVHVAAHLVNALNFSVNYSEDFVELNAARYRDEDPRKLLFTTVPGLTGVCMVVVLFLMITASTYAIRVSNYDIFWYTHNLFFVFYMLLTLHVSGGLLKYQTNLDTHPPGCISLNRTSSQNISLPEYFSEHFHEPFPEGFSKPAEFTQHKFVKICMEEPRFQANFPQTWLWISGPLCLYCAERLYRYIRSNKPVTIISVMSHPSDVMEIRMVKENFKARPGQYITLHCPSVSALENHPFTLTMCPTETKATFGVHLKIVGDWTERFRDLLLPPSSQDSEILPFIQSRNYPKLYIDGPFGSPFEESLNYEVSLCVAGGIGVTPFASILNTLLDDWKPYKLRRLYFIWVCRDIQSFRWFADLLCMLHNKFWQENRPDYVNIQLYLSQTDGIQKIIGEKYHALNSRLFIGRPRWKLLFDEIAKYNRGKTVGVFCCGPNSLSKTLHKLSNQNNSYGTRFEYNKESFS
NADPH oxidase 2 (Homo sapiens), sequence (P04839 whole entry, looked up): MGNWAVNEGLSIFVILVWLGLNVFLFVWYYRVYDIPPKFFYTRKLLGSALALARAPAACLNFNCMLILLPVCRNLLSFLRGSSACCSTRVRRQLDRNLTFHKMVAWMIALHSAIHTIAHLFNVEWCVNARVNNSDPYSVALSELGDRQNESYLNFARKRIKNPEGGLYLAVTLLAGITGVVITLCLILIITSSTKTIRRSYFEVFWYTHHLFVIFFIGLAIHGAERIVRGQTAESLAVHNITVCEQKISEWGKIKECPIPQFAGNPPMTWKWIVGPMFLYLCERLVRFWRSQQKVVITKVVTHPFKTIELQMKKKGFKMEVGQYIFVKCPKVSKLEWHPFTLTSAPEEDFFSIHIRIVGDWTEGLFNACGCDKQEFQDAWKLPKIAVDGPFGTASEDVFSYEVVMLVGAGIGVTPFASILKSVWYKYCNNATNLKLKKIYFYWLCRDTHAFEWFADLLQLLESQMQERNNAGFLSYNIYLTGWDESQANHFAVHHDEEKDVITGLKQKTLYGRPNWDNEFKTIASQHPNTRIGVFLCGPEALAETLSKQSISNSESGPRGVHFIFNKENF
Torsin-1A (Homo sapiens), sequence (O14656 whole entry, looked up): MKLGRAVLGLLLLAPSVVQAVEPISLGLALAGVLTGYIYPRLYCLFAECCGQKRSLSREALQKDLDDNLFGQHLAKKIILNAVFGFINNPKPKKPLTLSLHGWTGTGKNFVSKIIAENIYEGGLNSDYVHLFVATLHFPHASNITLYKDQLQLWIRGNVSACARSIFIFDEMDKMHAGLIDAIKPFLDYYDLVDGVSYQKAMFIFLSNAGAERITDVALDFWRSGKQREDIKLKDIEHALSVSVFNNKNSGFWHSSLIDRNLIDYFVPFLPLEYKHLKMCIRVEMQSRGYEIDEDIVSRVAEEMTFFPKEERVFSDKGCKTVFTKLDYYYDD
Streptavidin (Streptomyces avidinii), sequence (P22629 whole entry, looked up): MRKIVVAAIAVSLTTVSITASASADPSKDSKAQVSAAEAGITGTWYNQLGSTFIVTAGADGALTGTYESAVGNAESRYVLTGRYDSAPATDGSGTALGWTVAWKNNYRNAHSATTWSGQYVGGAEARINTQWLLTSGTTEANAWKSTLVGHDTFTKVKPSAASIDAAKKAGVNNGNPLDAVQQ

As for `CC(C)CNC(=O)[C@@]1(C)c2ccccc2C(=O)N(Cc2cc(F)cc(C(F)(F)F)c2)[C@H]1c1ccc(CO)cc1`, the composite z-score in assay [1] is 0.03; in [6], -0.26; in [7], -0.0719; in the assay with Torsin-1A (Homo sapiens) [8] it was 0.194; with Torsin-1A (Homo sapiens) [9], 0.127; in assay [10], 1.23. This molecule came in with a composite z-score in assay [12] of 0.163. For the same molecule, the z-score is 0.169 (inactive) in [2]; -0.428 (inactive) in [3]; -0.321 (inactive) in [4]; 0.13 (inactive) in assay [5]; -0.144 (inactive) in assay [11]; 2.26 (inactive) in [13]. For the same molecule, the z-score is 0.684 (inactive) in [14]; 0.33 (inactive) in [15]; 0.253 (inactive) in [16]; 0.0857 in assay [17]; -0.152 (inactive) in assay [18]; 0.261 (inactive) in assay [19]. Further, in assay [20], the z-score was -0.364.

`CCOC(=O)C[C@H]1[C@H](OC(=O)c2ccc(-c3ccccc3)cc2)[C@@H](NC(=O)c2ccc3ccccc3c2)c2cc(OCCCO)ccc2N1C(=O)c1ccccc1`: the composite z-score worked out at 0.247 in assay [1]; 0.114 in assay [6]; 0.0497 in [7]; 0.742 with Torsin-1A (Homo sapiens) [8]; 0.988 in the assay with Torsin-1A (Homo sapiens) [9]; 0.27 in assay [10]. Also, in assay [12], the composite z-score turned out to be 0.0691. Further, the z-score in assay [2] is -0.433 (inactive); in assay [3] it was 0.0625 (inactive); in assay [4], 0.544 (inactive); in [5] it was 1.09 (inactive); in assay [11] it was -0.966 (inactive); in assay [13] it was 0.398 (inactive). The z-score in assay [14] was 0.134 (inactive); in assay [15], -0.337 (inactive); in assay [16] it was 0.407 (inactive); in [17], 0.263; in assay [18] it was -2.38 (inactive); in assay [19], -1.62 (inactive). In assay [20], the z-score was -0.532.

As for `CCCCC(O)C1C=CC2C(=O)N(C)C(=O)C2N1Nc1ccccc1` (stereo not given), the composite z-score was 0.0991 in assay [1]; 0.264 in assay [6]; 0.106 in assay [7]; 0.29 in the assay with Torsin-1A (Homo sapiens) [8]; 0.0531 in the assay with Torsin-1A (Homo sapiens) [9]; -0.768 in assay [10]. This molecule registered a composite z-score in assay [12] of 0.165. Besides, the z-score is 0.898 (inactive) in assay [2]; -0.556 (inactive) in assay [3]; -0.14 (inactive) in assay [4]; 0.721 (inactive) in [5]; -1.37 (inactive) in [11]; -0.242 (inactive) in assay [13]. Also, the z-score in [14] was 0.735 (inactive); in assay [15] it was 0.243 (inactive); in assay [16], 1.17 (inactive); in assay [17], -1.35; in [18] it was -1.32 (inactive); in [19], -3.48 (inactive). The z-score in assay [20] is -2.72.

For the molecule `C=CCC(OC(C)=O)[C@@H]1[C@@H](N(Cc2ccc(-c3cccc(C(F)(F)F)c3)o2)C(=O)Cc2ccc(OC)cc2)c2cc(OCCCO)ccc2N1C(=O)c1ccc2ccccc2n1` (stereo not given in full), the composite z-score in assay [1] is -0.162; in assay [6], -0.356; in assay [7], 0.0517; with Torsin-1A (Homo sapiens) [8], 0.0833; with Torsin-1A (Homo sapiens) [9], -0.475; in [10], 0.38. In assay [12], the composite z-score is -0.0046. Besides, the z-score in assay [2] is -1.45 (inactive); in [3], 0.6 (inactive); in [4], 0.339 (inactive); in assay [5] it was 0.792 (inactive); in assay [11], -0.797 (inactive); in assay [13], 0.83 (inactive). Moreover, the z-score in assay [14] was 0.74 (inactive); in assay [15], 0.959 (inactive); in assay [16] it was 0.289 (inactive); in assay [17] it was 0.342; in assay [18] it was -0.236 (inactive); in assay [19] it was -1.23 (inactive). Also, in assay [20], the z-score was -1.45.

Regarding `CCCCCN1CC=CC23O[C@@H]4C=CCOC(=O)[C@@H]4[C@H]2C(=O)N(CCCCCO)[C@@H]3C1=O` (stereo not given in full), the composite z-score was -0.659 in assay [1]; -0.735 in assay [6]; -0.213 in assay [7]; 0.459 with Torsin-1A (Homo sapiens) [8]; 2.16 with Torsin-1A (Homo sapiens) [9]; 0.32 in assay [10]. Further, the composite z-score in assay [12] is -0.0766. The z-score was -0.211 (inactive) in [2]; -1.51 (inactive) in assay [3]; -1.45 (inactive) in [4]; -0.151 (inactive) in [5]; 1.73 (inactive) in assay [11]; 1.47 (inactive) in assay [13]. Moreover, the z-score is 0.702 (inactive) in [14]; 1.45 (inactive) in [15]; 0.601 (inactive) in [16]; 0.461 in assay [17]; 1.35 (inactive) in [18]; 0.575 (inactive) in assay [19]. Further, the z-score in assay [20] was 1.94.

For `CC(C)C[C@@H]1NC(=O)[C@H]2C[C@@H](C(=O)NCCCCCNC(=O)CS)[C@@H](c3ccc(O)cc3)N2C1=O`, the composite z-score was 0.702 in [1]; 0.413 in [6]; -0.116 in assay [7]; 0.6 in the assay with Torsin-1A (Homo sapiens) [8]; 0.997 with Torsin-1A (Homo sapiens) [9]; 1.35 in assay [10]. Moreover, the composite z-score in [12] was -0.549. In addition, the z-score was -0.153 (inactive) in [2]; -0.215 (inactive) in assay [3]; 0.135 (inactive) in [4]; -0.908 (inactive) in [5]; 0.213 (inactive) in assay [11]; 3.25 (inactive) in [13]. The z-score in [14] is 0.945 (inactive); in assay [15], 0.256 (inactive); in assay [16], 0.277 (inactive); in assay [17], -0.277; in [18], 1 (inactive); in [19] it was -0.828 (inactive). Further, in [20], the z-score was 0.918.

As for `CC(C)CNC(=O)[C@@H]1c2ccccc2C(=O)N(Cc2ccccc2Cl)[C@H]1c1ccc(CO)cc1`, the composite z-score in assay [1] was -0.0721; in assay [6], -0.222; in assay [7] it was -0.204; with Torsin-1A (Homo sapiens) [8], 0.0521; with Torsin-1A (Homo sapiens) [9] it was 0.13; in assay [10] it was 0.145. The composite z-score in [12] is -0.133. For the same molecule, the z-score was -0.121 (inactive) in assay [2]; -0.431 (inactive) in assay [3]; -0.179 (inactive) in assay [4]; -0.867 (inactive) in assay [5]; 0.244 (inactive) in assay [11]; 2.54 (inactive) in assay [13]. Moreover, the z-score is 0.526 (inactive) in assay [14]; 0.531 (inactive) in assay [15]; 0.181 (inactive) in assay [16]; 0.279 in [17]; -0.451 (inactive) in assay [18]; 0.16 (inactive) in assay [19]. Further, in [20], the z-score is -1.75.

As for `COC(=O)Cn1c(C(=O)N(C)C)cc2c1C[C@H]1CN(C(=O)c3ccccc3)[C@@](Cc3ccc(OC)cc3)(C(=O)OC)[C@@H]21`, the composite z-score is 1.09 in assay [1]; 0.896 in assay [6]; 0.438 in assay [7]; 0.244 with Torsin-1A (Homo sapiens) [8]; 0.0985 with Torsin-1A (Homo sapiens) [9]; -0.333 in [10]. Besides, the composite z-score in assay [12] came out at 0.546. For the same molecule, the z-score was -1.99 (inactive) in assay [2]; 0.655 (inactive) in assay [3]; 0.966 (inactive) in [4]; 0.353 (inactive) in [5]; -1.35 (inactive) in assay [11]; 2.81 (inactive) in assay [13]. Also, the z-score in [14] was 0.765 (inactive); in [15] it was 1.04 (inactive); in assay [16] it was 0.765 (inactive); in [17], -0.62; in assay [18], 0.494 (inactive); in assay [19], -0.539 (inactive). Further, the z-score in [20] stood at 0.813.

Source of the values: PubChem BioAssay.
